Read-out in test [1]: TIMP metallopeptidase inhibitor 2 (TIMP2), TIMP2 (gene 7077)
Description: BSK_KF3CT_TIMP2: BioMAP Diversity Plus: KF3CT Assay for TIMP metallopeptidase inhibitor 2 (TIMP2) Biomarker Activity (AID 2283071). To be noted: primary human keratinocytes with fibroblasts; actives raise or lower the signal. The method in brief:
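Chemicals were dosed onto human skin primary co-cultures of keratinocytes and foreskin fibroblasts, and TIMP-2 was measured by ELISA after 24 hours. Activity in either direction was fitted relative to DMSO.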

Read-out in test [2]: Transforming growth factor beta 1 (TGFb1), TGFB1 (gene 7040)
Put plainly: BSK_KF3CT_TGFb1: BioMAP Diversity Plus: KF3CT Assay for Transforming growth factor beta 1 (TGFb1) Biomarker Activity (AID 2283072). The conditions noted are these: primary human keratinocytes with fibroblasts; actives raise or lower the signal. The method in brief:
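KF3CT co-culture (keratinocytes + fibroblasts), 24 h exposure → TGF-b1 ELISA → bidirectional fit, DMSO = baseline. Parallel SRB total-protein staining (0.1% SRB, 10% TCA fixation, 560 nm) for cytotoxicity.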

Read-out in test [3]: C-C motif chemokine 2 (Homo sapiens) (UniProt P13500)
Description: BSK_KF3CT_MCP1: BioMAP Diversity Plus: KF3CT Assay for Monocyte Chemoattractant Protein 1 (MCP1/CCL2) Biomarker Activity (AID 2283073). The conditions noted are these: primary human keratinocytes with fibroblasts; actives raise or lower the signal. The essentials:
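ELISA read-out of MCP-1, 24 h post-dose, in primary human skin keratinocytes co-cultured with fibroblasts. Parallel SRB staining monitors cytotoxicity; changes fitted both directions relative to DMSO.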

Read-out in test [4]: Matrix Metallopeptidase 9 (MMP9), MMP9 (gene 4318)
Put plainly: BSK_KF3CT_MMP9: BioMAP Diversity Plus: KF3CT Assay for Matrix Metallopeptidase 9 (MMP9) Biomarker Activity (AID 2283074).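 For AC50: MMP9 protein level quantified by ELISA in the co-culture.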 To be noted: primary human keratinocytes with fibroblasts; actives raise or lower the signal. The method in brief:
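ELISA read-out of MMP-9 at 24 h post-dosing in a co-culture of human skin keratinocytes and foreskin fibroblasts. Gain or loss of signal was fitted in both directions against DMSO.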

Read-out in test [5]: urokinase plasminogen activator (uPA), PLAU (gene 5328)
Put plainly: BSK_KF3CT_uPA: BioMAP Diversity Plus: KF3CT Assay for urokinase plasminogen activator (uPA) Biomarker Activity (AID 2283075). To be noted: primary human keratinocytes with fibroblasts; actives raise or lower the signal. The method in brief: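 Skin co-culture (keratinocytes + foreskin fibroblasts), human primary; 24 h post-dose; uPA by ELISA; gain/loss fit vs DMSO baseline.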

Read-out in test [6]: CD40, CD40 (gene 958)
Description: BSK_LPS_CD40: BioMAP Diversity Plus: LPS Assay for CD40 Biomarker Activity (AID 2283076). To be noted: primary human HUVEC with PBMC; actives raise or lower the signal. The method in brief: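 In the LPS system of human endothelial cells with peripheral blood mononuclear cells, CD40 levels were read by ELISA 24 h post-treatment. Signal changes in either direction were fitted against the DMSO baseline, with parallel SRB protein staining.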

Read-out in test [7]: E-selectin (Homo sapiens) (UniProt P16581)
Put plainly: BSK_LPS_Eselectin: BioMAP Diversity Plus: LPS Assay for Eselectin Biomarker Activity (AID 2283077). To be noted: primary human HUVEC with PBMC; actives raise or lower the signal. The method in brief: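 E-selectin ELISA on LPS-stimulated endothelial cell/PBMC co-cultures, read 24 h post-treatment; gains and losses fitted against DMSO. Parallel SRB staining (0.1% SRB after 10% TCA fixation, 560 nm) flags overt cytotoxicity.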

Read-out in test [8]: Interleukin-8 (IL8), CXCL8 (gene 3576)
Description: BSK_LPS_IL8: BioMAP Diversity Plus: LPS Assay for Interleukin-8 (IL8) Biomarker Activity (AID 2283078). To be noted: primary human HUVEC with PBMC; actives raise or lower the signal. The essentials: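 ELISA read-out of IL-8 after 24 h chemical treatment of LPS-activated endothelial/PBMC human primary co-cultures. Changes either up or down relative to DMSO; overt cytotoxicity checked by sulforhodamine B staining in parallel wells.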

The nature of test [9]: BSK_LPS_SRB: Viability Assessment in the BioMAP Diversity Plus: LPS Assay (AID 2283079).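 Note: total protein by sulforhodamine B absorbance as a cytotoxicity measure; measured one day after compound addition.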 To be noted: primary human HUVEC with PBMC. The essentials: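 SRB viability endpoint: cells fixed with 10% TCA, stained with 0.1% SRB, read at 560 nm, 24 h post-dose. HUVEC/PBMC co-culture; signal change in either direction scored relative to DMSO.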
Read-out in test [10]: Interleukin-1 alpha (IL1a), IL1A (gene 3552)
Put plainly: BSK_LPS_IL1a: BioMAP Diversity Plus: LPS Assay for Interleukin-1 alpha (IL1a) Biomarker Activity (AID 2283080). To be noted: primary human HUVEC with PBMC; actives raise or lower the signal. The essentials: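 Readout is IL-1a level by ELISA, 24 h post-dose, fitted as gain or loss relative to DMSO. System: LPS-activated human primary co-culture of vascular endothelium and peripheral blood mononuclear cells, with parallel SRB total-protein cytotoxicity.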

Read-out in test [11]: Monocyte Chemoattractant Protein-1 (MCP1), CCL2 (gene 6347)
Description: BSK_LPS_MCP1: BioMAP Diversity Plus: LPS Assay for Monocyte Chemoattractant Protein-1 (MCP1) Biomarker Activity (AID 2283081).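 For AC50: secreted MCP-1 protein quantified by ELISA in culture supernatant.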 The conditions noted are these: primary human HUVEC with PBMC; actives raise or lower the signal. The essentials:
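Secreted MCP-1 read by ELISA at 24 h post-dosing in an LPS-activated co-culture of endothelial cells with peripheral blood mononuclear cells. Fits run in both directions, DMSO as baseline; parallel SRB staining tracks overt cytotoxicity.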

Test [12] is described as follows: BSK_LPS_PGE2: BioMAP Diversity Plus: LPS Assay for Prostaglandin E2 (PGE2) Biomarker Activity (AID 2283082).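 For AC50: secreted prostaglandin E2 measured by ELISA in LPS-stimulated co-culture.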 The conditions noted are these: primary human HUVEC with PBMC; actives raise or lower the signal. The essentials:
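Compounds were added to the LPS co-culture of endothelium and PBMC, and PGE2 was measured by ELISA after 24 h. Responses in either direction were fitted with DMSO as baseline.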

Read-out in test [13]: Macrophage colony-stimulating factor (MCSF), CSF1 (gene 1435)
Put plainly: BSK_LPS_MCSF: BioMAP Diversity Plus: LPS Assay for Macrophage colony-stimulating factor (MCSF) Biomarker Activity (AID 2283083). The conditions noted are these: primary human HUVEC with PBMC; actives raise or lower the signal. The essentials: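 Bidirectional fitting against DMSO was applied to M-CSF levels read by ELISA at 24 h post-dose. The system pairs human umbilical vein endothelium with peripheral blood mononuclear cells; parallel SRB staining tracked cytotoxicity.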

Read-out in test [14]: Tissue Factor, F3 (gene 2152)
Put plainly: BSK_LPS_TissueFactor: BioMAP Diversity Plus: LPS Assay for Tissue Factor Biomarker Activity (AID 2283084). To be noted: primary human HUVEC with PBMC; actives raise or lower the signal. The method in brief: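 Compound was added to an endothelial cell/PBMC co-culture, and after 24 h tissue factor (CD142) was read by ELISA. Gain or loss of signal was fitted against a DMSO baseline, and parallel SRB staining (560 nm) tracked overt cytotoxicity.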

Read-out in test [15]: Tumor necrosis factor (Homo sapiens) (UniProt P01375)
Description: BSK_LPS_TNFa: BioMAP Diversity Plus: LPS Assay for Tumour Necrosis Factor alpha (TNFa) Biomarker Activity (AID 2283085).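 For AC50: TNFa protein level quantified by ELISA in the co-culture.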 The conditions noted are these: primary human HUVEC with PBMC; actives raise or lower the signal. The method in brief: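 Cells (umbilical vein endothelium plus peripheral blood mononuclear cells) were dosed with chemical, incubated 24 h, then TNFa was quantified by ELISA; values derive from bidirectional fitting with DMSO as baseline.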

Read-out in test [16]: Vascular cell adhesion molecule 1 (VCAM1), VCAM1 (gene 7412)
Description: BSK_LPS_VCAM1: BioMAP Diversity Plus: LPS Assay for Vascular cell adhesion molecule 1 (VCAM1) Biomarker Activity (AID 2283086). The conditions noted are these: primary human HUVEC with PBMC; actives raise or lower the signal. The essentials: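 Cells are dosed in an LPS-stimulated endothelial/mononuclear co-culture and, after 24 h, VCAM-1 is quantified by ELISA. Activity in either direction is fitted relative to the DMSO negative control.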

Read-out in a further test: CD38, CD38 (gene 952)
Description: BSK_SAg_CD38: BioMAP Diversity Plus: SAg Assay for CD38 Biomarker Activity (AID 2283087). The conditions noted are these: primary human HUVEC with PBMC; actives raise or lower the signal. The method in brief: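 CD38 quantified by ELISA (fluorescence) in a superantigen-activated endothelial cell–PBMC co-culture at 24 h post-dose. Activity fitted in both directions relative to DMSO; parallel SRB and Alamar Blue cytotoxicity read-outs.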

Read-out in test [17]: CD40, CD40 (gene 958)
Description: BSK_SAg_CD40: BioMAP Diversity Plus: SAg Assay for CD40 Biomarker Activity (AID 2283088). To be noted: primary human HUVEC with PBMC; actives raise or lower the signal. The method in brief:
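CD40 is measured by fluorescence ELISA in an endothelial/PBMC primary human co-culture at 24 h post-dose. Fitting is bidirectional, DMSO baseline. Parallel SRB staining (560 nm) flags cytotoxicity.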

Read-out in the next test: CD69, CD69 (gene 969)
Description: BSK_SAg_CD69: BioMAP Diversity Plus: SAg Assay for CD69 Biomarker Activity (AID 2283089).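 For AC50: cell surface CD69 protein quantified by ELISA with fluorescence detection.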 The conditions noted are these: primary human HUVEC with PBMC; actives raise or lower the signal. The essentials:
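Values derive from bidirectional fitting relative to DMSO vehicle. Cells: umbilical vein endothelium plus peripheral blood mononuclear cells, treated 24 h before fluorescent ELISA for CD69.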

Active and inactive are the calls of the source. Rule for the calls: active = hit-call score of the fitted dose curve at least 0.9, where 1 is the maximum; inactive = score below 0.9.

Sequence of Tumor necrosis factor (Homo sapiens) (P01375 whole entry, looked up): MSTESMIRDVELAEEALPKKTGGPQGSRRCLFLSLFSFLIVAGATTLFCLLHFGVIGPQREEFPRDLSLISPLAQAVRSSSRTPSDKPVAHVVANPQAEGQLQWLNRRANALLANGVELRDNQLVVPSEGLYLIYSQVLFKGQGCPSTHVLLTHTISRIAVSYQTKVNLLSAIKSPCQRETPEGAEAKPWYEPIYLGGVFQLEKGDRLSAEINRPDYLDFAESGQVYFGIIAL
Sequence of E-selectin (Homo sapiens) (P16581 whole entry, looked up): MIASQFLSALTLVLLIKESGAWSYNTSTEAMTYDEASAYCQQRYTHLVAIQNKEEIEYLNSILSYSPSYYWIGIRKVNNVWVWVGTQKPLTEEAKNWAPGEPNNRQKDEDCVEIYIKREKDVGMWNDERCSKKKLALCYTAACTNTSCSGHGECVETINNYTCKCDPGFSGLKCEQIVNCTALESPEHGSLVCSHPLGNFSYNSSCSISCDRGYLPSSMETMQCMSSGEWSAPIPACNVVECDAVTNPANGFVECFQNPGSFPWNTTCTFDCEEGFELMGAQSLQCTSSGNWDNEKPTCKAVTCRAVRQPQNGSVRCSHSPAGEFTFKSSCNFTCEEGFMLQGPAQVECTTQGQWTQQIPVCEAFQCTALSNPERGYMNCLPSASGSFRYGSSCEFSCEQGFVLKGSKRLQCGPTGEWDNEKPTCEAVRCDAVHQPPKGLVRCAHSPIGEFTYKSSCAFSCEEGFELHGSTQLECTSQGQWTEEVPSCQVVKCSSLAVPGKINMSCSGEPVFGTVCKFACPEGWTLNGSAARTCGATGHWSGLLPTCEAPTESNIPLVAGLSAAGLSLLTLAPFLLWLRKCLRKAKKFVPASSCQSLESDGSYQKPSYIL

In the case of `CCc1ccc(C(c2ccc(CC)cc2)C(Cl)Cl)cc1`, the AC50 (commonly the concentration giving half of the maximal activity seen) in test [1] was 13 µM (active); in test [2], 20 µM (active); in test [3] it was 10.1 µM (active); in test [4], 11.9 µM (active); in the test with CD40, CD40 (gene 958) [6], 14.2 µM (active); in test [9], 25.1 µM (active). For the same compound, the half-maximal activity concentration (AC50) was 20 µM (active) in test [10]; 31.4 µM (active) in test [11]; 0.158 µM (active) in test [12]; 20 µM (active) in test [13]; 29.9 µM (active) in test [15]; 27.2 µM (active) in [16]. Moreover, the AC50 with CD38, CD38 (gene 952) was 27.7 µM (active); in the test with CD40, CD40 (gene 958) [17], 28.9 µM (active); with CD69, CD69 (gene 969), 15.1 µM (active). In addition, the result in [5], in [7], in test [8] and in test [14] was inactive.

As to `FC(F)(F)C(F)(F)C(F)(F)C(F)(F)C(F)(F)C(F)(F)C(F)(F)Br`, the outcome was “inactive” in [1]; “inactive” in test [3]; “inactive” in [4]; “inactive” in test [5]; “inactive” in the test with CD40, CD40 (gene 958) [6]; “inactive” in test [7]. The outcome in [8], in test [9], in test [10], in test [11], in [12] and in [13] was inactive. The outcome in test [14] is “inactive”; in test [15] it was “inactive”; in test [16], “inactive”; in the test with CD38, CD38 (gene 952), “inactive”; in the test with CD40, CD40 (gene 958) [17], “inactive”; in the test with CD69, CD69 (gene 969), “inactive”.

Consider `FC(F)(Br)C(F)(F)C(F)(F)C(F)(F)C(F)(F)C(F)(F)Br`, for which the outcome in test [1] is “inactive”; in [3] it was “inactive”; in test [4], “inactive”; in [5], “inactive”; in the test with CD40, CD40 (gene 958) [6], “inactive”; in test [7] it was “inactive”. The outcome in [8], in test [9], in test [10], in test [11], in test [12] and in test [14] was inactive. Besides, the outcome was “inactive” in [15]; “inactive” in test [16]; “inactive” in the test with CD38, CD38 (gene 952); “inactive” in the test with CD40, CD40 (gene 958) [17]; “inactive” with CD69, CD69 (gene 969).

Values taken from PubChem BioAssay (EPA / NIEHS).
